The record followed here is PubChem BioAssay (EPA / NIEHS).

Read-out in experiment [1]: Monokine induced gamma interferon (MIG), CXCL9 (gene 4283)
Put plainly: BSK_SAg_MIG: BioMAP Diversity Plus: SAg Assay for Monokine induced gamma interferon (MIG) Biomarker Activity (AID 2283092). The conditions noted are these: primary human HUVEC with PBMC; actives raise or lower the signal. In short, it runs like this: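 ELISA readout of MIG/CXCL9; primary human umbilical vein endothelial cells co-cultured with peripheral blood mononuclear cells; 24 h post-dose; gain/loss fit vs DMSO baseline.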

The nature of experiment [2]: BSK_SAg_PBMCCytotoxicity: PBMC Cytotoxicity Assessment in the BioMAP Diversity Plus: SAg Assay (AID 2283093).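 Also: fitted both ways against DMSO so a hit may be loss or gain of signal.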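 As to AC50: PBMC superantigen activated with SEB plus TSST-1 one hour after compound addition.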 As to conditions: primary human HUVEC with PBMC. The gist of the method: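 PBMC viability by Alamar Blue reduction, fluorescence read at 546/580 nm after 6 h dye exposure. Cells were dosed 1 h before SEB plus TSST-1 activation (20 ng/mL final each), then held 90 h; endothelial/PBMC human co-culture.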

Read-out in experiment [3]: Interleukin-8 (IL8), CXCL8 (gene 3576)
The experiment can be described thus: BSK_SAg_IL8: BioMAP Diversity Plus: SAg Assay for Interleukin-8 (IL8) Biomarker Activity (AID 2283094). As to conditions: primary human HUVEC with PBMC; actives raise or lower the signal. In short, it runs like this:
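Chemicals were dosed onto a human endothelial–PBMC co-culture, and IL-8 was quantified by ELISA after 24 h. Both increases and decreases were fitted relative to DMSO.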

Experiment [4] can be described thus: BSK_SAg_Proliferation: Cell Proliferation Assessment in the BioMAP Diversity Plus: SAg Assay (AID 2283095).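 Also: relative cell number as total protein by SRB absorbance in sub-confluent culture.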 The conditions noted are these: primary human HUVEC with PBMC. In short, it runs like this:
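Absorbance of sulforhodamine B at 560 nm reports total protein in a human vascular endothelial/PBMC co-culture after 96 h chemical exposure. Gain or loss of signal is fitted in both directions against DMSO.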

The nature of experiment [5]: BSK_SAg_SRB: Viability Assessment in the BioMAP Diversity Plus: SAg Assay (AID 2283096).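 Also: cells read one day after compound addition; hits may be either gain or loss of signal compared with DMSO.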 As to conditions: primary human HUVEC with PBMC. The gist of the method: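 Compounds were added to a human vascular co-culture of umbilical vein endothelium and PBMC. After 24 h, parallel cultures were fixed with 10% TCA, stained with 0.1% sulforhodamine B and read at 560 nm. Gain or loss of signal was fitted relative to DMSO.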

Experiment [6] concerns the target human CYP19A1, CYP19A1 (gene 1588) (UniProt P11511). The experiment can be described thus: NVS_ADME_hCYP19A1: NovaScreen (NVS) CYP450-related Enzyme Activity (ADME) Assay for human CYP19A1 (AID 2283098; active = hit-call score of the fitted dose curve at least 0.9, where 1 is the maximum). In short, it runs like this:
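Fluorescence intensity read-out; activity taken as signal loss relative to acetonitrile vehicle. Extracted enzyme, specific substrate, no cells, 0.5 h exposure. Duplicate single-point screen at 10 uM, then concentration–response follow-up for actives.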

The target of experiment [7] is human CYP1A2, CYP1A2 (gene 1544) (UniProt P05177). The experiment can be described thus: NVS_ADME_hCYP1A2: NovaScreen (NVS) CYP450-related Enzyme Activity (ADME) Assay for human CYP1A2 (AID 2283102; active = hit-call score of the fitted dose curve at least 0.9, where 1 is the maximum;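 also: potency for inhibition since loss of fluorescence marks reduced CYP1A2 activity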). The gist of the method:
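Inhibition scored as decrease in fluorescent product versus acetonitrile negative control. Enzyme: insect-cell recombinant human CYP1A2, substrate-specific, cell-free. Reading at 0.5 h; 10 uM duplicate initial screen with positive and negative controls on every plate.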

The target in experiment [8] is human CYP2A6, CYP2A6 (gene 1548) (UniProt P11509). The experiment can be described thus: NVS_ADME_hCYP2A6: NovaScreen (NVS) CYP450-related Enzyme Activity (ADME) Assay for human CYP2A6 (AID 2283099; active = hit-call score of the fitted dose curve at least 0.9, where 1 is the maximum). The gist of the method:
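Loss of fluorescence signal relative to acetonitrile vehicle reported CYP2A6 inhibition in a cell-free system using insect-cell-derived enzyme. Readings were taken at 0.5 h; top concentration in follow-up dose series was 20 uM.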

Experiment [9] addresses human CYP2B6, CYP2B6 (gene 1555) (UniProt P20813). The experiment can be described thus: NVS_ADME_hCYP2B6: NovaScreen (NVS) CYP450-related Enzyme Activity (ADME) Assay for human CYP2B6 (AID 2283101; active = hit-call score of the fitted dose curve at least 0.9, where 1 is the maximum). In short, it runs like this: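 Fluorescence-based enzyme activity of recombinant human CYP2B6, measured 1 h post-dose against acetonitrile vehicle baseline. Screened at a single concentration of 10 uM in duplicate before concentration-response follow-up.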

For experiment [10], the target named is Cytochrome P450 2C18 (Homo sapiens) (UniProt P33260). The experiment can be described thus: NVS_ADME_hCYP2C18: NovaScreen (NVS) CYP450-related Enzyme Activity (ADME) Assay for human CYP2C18 (AID 2283103). In short, it runs like this:
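Enzyme activity measured by fluorescence 0.5 h after compound addition, using recombinant CYP2C18 and a specific substrate. Actives from duplicate 10 uM screening were retested in concentration series (top 20 uM); acetonitrile served as negative baseline.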

The target in experiment [11] is human CYP2C8, CYP2C8 (gene 1558) (UniProt P10632). Put plainly: NVS_ADME_hCYP2C8: NovaScreen (NVS) CYP450-related Enzyme Activity (ADME) Assay for human CYP2C8 (AID 2283104). The gist of the method: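 Fluorescence readout of substrate turnover by recombinant CYP2C8 after 0.5 h, baseline acetonitrile. Single-concentration duplicate screen at 10 uM preceded singleton concentration series (max 20 uM) for compounds passing the inhibition threshold.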

In experiment [12] the target is human CYP2J2, CYP2J2 (gene 1573) (UniProt P51589). The experiment can be described thus: NVS_ADME_hCYP2J2: NovaScreen (NVS) CYP450-related Enzyme Activity (ADME) Assay for human CYP2J2 (AID 2283106; active = hit-call score of the fitted dose curve at least 0.9, where 1 is the maximum). In short, it runs like this: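 Chemicals were first tested at 10 uM in duplicate, and hits meeting criteria such as 30% inhibition were run in singleton concentration series with a 20 uM top concentration. Enzyme activity of recombinant CYP2J2 was measured by fluorescence after 1 h, relative to acetonitrile.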

In experiment [13] the target is human CYP2D6, CYP2D6 (gene 1565) (UniProt P10635). The experiment can be described thus: NVS_ADME_hCYP2D6: NovaScreen (NVS) CYP450-related Enzyme Activity (ADME) Assay for human CYP2D6 (AID 2283107; active = hit-call score of the fitted dose curve at least 0.9, where 1 is the maximum). In short, it runs like this: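 Biochemical fluorescence assay, insect-cell-derived enzyme. Read at 1 h; inhibition taken from loss of signal against acetonitrile. Screened at 10 uM in duplicate, with concentration series for actives.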

For experiment [14], the target named is Cytochrome P450 2C19 (Homo sapiens) (UniProt P33261). The experiment can be described thus: NVS_ADME_hCYP2C19: NovaScreen (NVS) CYP450-related Enzyme Activity (ADME) Assay for human CYP2C19 (AID 2283113; active = hit-call score of the fitted dose curve at least 0.9, where 1 is the maximum;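 also: potency for inhibition seen as loss of fluorescent signal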). The gist of the method:
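Biochemical CYP2C19 inhibition screen: insect-cell recombinant protein plus fluorescent substrate, 1 h, fluorescence intensity. Acetonitrile defined baseline activity. Single 10 uM concentration in duplicate, with concentration-response follow-up for actives.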

Experiment [15] concerns the target rat CYP2A1, Cyp2a1 (gene 24894) (UniProt P11711). The experiment can be described thus: NVS_ADME_rCYP2A1: NovaScreen (NVS) CYP450-related Enzyme Activity (ADME) Assay for rat CYP2A1 (AID 2283114). In short, it runs like this: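 Cell-free fluorescence enzyme-activity read on recombinant rat CYP2A1, taken 0.75 h post-dosing. Compounds were screened in duplicate at 10 uM, then hits tested in concentration series (max 20 uM); inhibition scored relative to acetonitrile baseline.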

For experiment [16], the target named is rat CYP1A2, Cyp1a2 (gene 24297) (UniProt P04799). Put plainly: NVS_ADME_rCYP1A2: NovaScreen (NVS) CYP450-related Enzyme Activity (ADME) Assay for rat CYP1A2 (AID 2283115; active = hit-call score of the fitted dose curve at least 0.9, where 1 is the maximum). In short, it runs like this:
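Primary testing ran in duplicate at 10 uM, with actives re-tested across concentration series. Fluorescence intensity from substrate turnover by recombinant protein, measured 1 hour post-dosing, with signal loss scored against acetonitrile vehicle.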

Experiment [17] has as its target human CYP2C9, CYP2C9 (gene 1559) (UniProt P11712). The experiment can be described thus: NVS_ADME_hCYP2C9: NovaScreen (NVS) CYP450-related Enzyme Activity (ADME) Assay for human CYP2C9 (AID 2283108; active = hit-call score of the fitted dose curve at least 0.9, where 1 is the maximum). In short, it runs like this: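 Recombinant human CYP2C9 expressed in SF9 cells, fluorogenic substrate, fluorescence read 0.75 h after dosing. Chemicals first run in duplicate at 10 uM, with actives followed in concentration series; loss of signal versus acetonitrile baseline.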

Results filed as inconclusive are left out. Activity calls are given as the source filed them. The calls were made as follows, unless noted: active = hit-call score of the fitted dose curve at least 0.9, where 1 is the maximum; inactive = score below 0.9.

human CYP19A1, CYP19A1 (gene 1588), sequence (P11511 whole entry, looked up): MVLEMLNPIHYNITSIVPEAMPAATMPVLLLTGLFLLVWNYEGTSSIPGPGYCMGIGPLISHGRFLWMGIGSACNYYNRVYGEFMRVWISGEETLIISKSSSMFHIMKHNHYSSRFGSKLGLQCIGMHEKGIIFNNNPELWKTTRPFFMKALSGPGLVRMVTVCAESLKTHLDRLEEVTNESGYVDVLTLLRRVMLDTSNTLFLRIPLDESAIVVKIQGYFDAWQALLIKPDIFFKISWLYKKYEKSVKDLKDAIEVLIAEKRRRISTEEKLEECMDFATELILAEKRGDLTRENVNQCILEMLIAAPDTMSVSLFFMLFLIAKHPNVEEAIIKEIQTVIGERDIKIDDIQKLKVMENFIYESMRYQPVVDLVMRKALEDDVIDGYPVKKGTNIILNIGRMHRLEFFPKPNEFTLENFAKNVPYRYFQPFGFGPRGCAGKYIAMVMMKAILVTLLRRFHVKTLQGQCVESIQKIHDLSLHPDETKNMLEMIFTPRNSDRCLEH
human CYP1A2, CYP1A2 (gene 1544), sequence (P05177 whole entry, looked up): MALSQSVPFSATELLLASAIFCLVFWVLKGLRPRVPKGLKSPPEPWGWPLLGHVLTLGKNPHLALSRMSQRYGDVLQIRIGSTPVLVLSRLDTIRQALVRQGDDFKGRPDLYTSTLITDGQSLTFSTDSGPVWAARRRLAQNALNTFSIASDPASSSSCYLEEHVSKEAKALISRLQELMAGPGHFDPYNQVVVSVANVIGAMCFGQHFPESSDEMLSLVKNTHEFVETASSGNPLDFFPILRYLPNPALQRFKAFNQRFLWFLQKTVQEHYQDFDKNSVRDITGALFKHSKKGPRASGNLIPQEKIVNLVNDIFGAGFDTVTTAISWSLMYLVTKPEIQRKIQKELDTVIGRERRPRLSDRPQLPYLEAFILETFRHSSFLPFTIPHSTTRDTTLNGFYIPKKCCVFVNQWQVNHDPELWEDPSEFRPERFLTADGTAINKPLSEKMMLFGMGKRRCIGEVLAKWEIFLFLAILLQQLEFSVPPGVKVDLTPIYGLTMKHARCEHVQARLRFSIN
rat CYP2A1, Cyp2a1 (gene 24894), sequence (P11711 whole entry, looked up): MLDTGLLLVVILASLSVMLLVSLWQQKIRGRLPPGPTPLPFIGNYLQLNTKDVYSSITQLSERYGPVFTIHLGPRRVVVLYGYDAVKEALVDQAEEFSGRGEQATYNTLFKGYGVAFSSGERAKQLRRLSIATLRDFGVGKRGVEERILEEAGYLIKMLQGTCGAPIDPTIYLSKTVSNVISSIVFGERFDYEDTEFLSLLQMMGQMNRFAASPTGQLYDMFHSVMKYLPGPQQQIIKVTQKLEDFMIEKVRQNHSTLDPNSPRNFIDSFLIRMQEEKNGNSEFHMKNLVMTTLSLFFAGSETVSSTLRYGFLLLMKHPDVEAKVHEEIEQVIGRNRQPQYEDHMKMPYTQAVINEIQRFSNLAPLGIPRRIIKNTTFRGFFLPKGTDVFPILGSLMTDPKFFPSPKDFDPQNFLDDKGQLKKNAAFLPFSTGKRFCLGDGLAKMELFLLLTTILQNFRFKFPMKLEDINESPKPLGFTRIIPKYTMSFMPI
Cytochrome P450 2C18 (Homo sapiens), sequence (P33260 whole entry, looked up): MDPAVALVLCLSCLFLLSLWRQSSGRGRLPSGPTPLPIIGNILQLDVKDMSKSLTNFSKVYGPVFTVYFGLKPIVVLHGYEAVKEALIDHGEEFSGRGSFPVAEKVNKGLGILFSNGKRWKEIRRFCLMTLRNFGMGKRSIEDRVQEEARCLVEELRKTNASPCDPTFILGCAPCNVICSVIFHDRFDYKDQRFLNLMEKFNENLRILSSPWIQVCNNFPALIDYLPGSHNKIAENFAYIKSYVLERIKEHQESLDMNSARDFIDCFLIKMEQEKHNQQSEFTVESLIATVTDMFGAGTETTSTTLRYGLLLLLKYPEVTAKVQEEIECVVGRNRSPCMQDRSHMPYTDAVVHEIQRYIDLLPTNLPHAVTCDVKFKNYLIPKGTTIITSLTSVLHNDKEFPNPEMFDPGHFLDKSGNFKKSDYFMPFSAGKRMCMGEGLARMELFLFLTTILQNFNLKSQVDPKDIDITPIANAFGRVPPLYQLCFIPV
human CYP2A6, CYP2A6 (gene 1548), sequence (P11509 whole entry, looked up): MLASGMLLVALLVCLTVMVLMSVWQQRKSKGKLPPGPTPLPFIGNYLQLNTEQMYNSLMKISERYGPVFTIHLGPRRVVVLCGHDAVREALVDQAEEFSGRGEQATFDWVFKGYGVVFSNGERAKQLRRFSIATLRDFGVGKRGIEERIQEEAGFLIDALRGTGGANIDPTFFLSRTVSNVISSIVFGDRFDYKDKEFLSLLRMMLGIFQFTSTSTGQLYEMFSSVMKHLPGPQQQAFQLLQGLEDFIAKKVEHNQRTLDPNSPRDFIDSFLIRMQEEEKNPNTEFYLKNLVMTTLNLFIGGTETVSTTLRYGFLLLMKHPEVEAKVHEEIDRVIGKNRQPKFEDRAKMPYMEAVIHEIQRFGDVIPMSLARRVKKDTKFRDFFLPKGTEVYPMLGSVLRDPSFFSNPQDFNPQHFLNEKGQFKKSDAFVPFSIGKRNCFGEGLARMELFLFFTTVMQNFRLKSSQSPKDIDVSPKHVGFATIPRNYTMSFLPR
human CYP2D6, CYP2D6 (gene 1565), sequence (P10635 whole entry, looked up): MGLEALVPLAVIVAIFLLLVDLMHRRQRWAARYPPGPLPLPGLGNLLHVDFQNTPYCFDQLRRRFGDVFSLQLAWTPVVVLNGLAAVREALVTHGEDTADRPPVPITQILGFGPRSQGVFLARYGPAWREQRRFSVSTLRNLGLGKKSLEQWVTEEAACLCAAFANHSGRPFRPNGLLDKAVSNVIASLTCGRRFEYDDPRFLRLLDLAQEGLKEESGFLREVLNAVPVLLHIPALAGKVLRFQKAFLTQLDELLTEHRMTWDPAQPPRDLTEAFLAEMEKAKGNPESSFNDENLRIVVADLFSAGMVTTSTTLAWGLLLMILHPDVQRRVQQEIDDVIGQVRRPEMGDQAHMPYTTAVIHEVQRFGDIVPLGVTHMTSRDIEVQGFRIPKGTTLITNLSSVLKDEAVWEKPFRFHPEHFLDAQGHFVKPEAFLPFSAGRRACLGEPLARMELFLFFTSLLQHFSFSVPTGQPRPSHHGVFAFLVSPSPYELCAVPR
human CYP2J2, CYP2J2 (gene 1573), sequence (P51589 whole entry, looked up): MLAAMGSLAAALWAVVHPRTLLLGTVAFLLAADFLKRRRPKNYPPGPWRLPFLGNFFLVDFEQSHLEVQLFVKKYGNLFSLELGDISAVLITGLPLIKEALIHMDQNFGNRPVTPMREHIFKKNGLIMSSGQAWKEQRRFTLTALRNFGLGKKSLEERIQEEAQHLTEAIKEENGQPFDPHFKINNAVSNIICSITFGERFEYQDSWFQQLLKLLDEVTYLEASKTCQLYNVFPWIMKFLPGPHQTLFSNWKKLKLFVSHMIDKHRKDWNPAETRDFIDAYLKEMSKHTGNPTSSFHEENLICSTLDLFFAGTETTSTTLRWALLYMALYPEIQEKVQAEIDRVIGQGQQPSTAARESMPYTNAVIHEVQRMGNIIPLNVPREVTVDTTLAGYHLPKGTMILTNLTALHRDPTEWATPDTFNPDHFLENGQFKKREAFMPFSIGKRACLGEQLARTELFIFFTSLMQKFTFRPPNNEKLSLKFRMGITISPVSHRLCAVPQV
human CYP2C8, CYP2C8 (gene 1558), sequence (P10632 whole entry, looked up): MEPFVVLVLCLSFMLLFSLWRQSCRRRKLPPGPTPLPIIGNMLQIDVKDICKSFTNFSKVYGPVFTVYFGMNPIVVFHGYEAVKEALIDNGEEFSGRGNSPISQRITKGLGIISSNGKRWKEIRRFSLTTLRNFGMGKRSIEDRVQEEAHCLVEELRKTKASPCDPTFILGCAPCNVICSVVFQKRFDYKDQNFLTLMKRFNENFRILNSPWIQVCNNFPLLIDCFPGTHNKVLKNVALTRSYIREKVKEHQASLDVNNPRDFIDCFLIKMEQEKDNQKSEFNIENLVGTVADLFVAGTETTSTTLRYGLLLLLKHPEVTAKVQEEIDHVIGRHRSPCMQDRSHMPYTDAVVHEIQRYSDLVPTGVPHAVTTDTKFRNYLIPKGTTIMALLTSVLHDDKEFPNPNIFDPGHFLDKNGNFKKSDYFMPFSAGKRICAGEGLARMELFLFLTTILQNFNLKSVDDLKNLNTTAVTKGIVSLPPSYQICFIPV
human CYP2C9, CYP2C9 (gene 1559), sequence (P11712 whole entry, looked up): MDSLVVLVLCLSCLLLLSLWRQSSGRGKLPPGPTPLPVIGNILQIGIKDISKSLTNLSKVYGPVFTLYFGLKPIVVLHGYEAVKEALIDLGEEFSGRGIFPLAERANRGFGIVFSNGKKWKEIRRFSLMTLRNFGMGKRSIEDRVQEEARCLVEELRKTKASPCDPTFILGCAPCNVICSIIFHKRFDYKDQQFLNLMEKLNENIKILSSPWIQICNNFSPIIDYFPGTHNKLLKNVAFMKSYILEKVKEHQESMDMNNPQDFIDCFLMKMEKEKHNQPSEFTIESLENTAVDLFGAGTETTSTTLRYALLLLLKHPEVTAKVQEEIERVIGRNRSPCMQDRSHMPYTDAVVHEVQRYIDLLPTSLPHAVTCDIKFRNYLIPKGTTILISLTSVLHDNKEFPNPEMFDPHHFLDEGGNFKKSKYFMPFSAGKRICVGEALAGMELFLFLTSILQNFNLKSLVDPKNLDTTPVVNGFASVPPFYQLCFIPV
human CYP2B6, CYP2B6 (gene 1555), sequence (P20813 whole entry, looked up): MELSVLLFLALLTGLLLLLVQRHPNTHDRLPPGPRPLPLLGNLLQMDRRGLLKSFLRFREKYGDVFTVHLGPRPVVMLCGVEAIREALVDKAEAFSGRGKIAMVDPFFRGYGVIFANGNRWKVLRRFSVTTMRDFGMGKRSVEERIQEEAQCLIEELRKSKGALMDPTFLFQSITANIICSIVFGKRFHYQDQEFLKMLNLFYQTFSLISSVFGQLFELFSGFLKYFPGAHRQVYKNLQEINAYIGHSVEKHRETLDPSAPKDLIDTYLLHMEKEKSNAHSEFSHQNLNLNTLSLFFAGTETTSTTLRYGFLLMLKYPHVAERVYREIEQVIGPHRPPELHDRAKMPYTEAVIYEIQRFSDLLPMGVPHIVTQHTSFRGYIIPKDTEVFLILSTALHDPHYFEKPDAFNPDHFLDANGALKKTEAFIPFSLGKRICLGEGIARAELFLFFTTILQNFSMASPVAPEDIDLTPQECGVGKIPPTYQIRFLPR

A word on the AC50: it is the concentration at which the activity in the assay is half-maximal. As for `CNC(=O)Oc1cccc2ccccc12`, the outcome in [1], in experiment [3], in experiment [5] and in experiment [6] was inactive. Besides, the AC50 in experiment [2] was 15.9 µM (active); in experiment [4], 22.4 µM (active); in experiment [7] it was 5.35 µM (active).

`N#Cc1c(Cl)cccc1Cl`: the outcome in [1], in experiment [2], in experiment [3] and in experiment [4] was inactive.

With `COP(=S)(OC)Oc1ccc([N+](=O)[O-])c(C)c1`, the result in experiment [1], in [2], in [5], in experiment [6], in experiment [11] and in experiment [16] was inactive. The AC50 in [3] is 29.6 µM (active); in experiment [4], 24.9 µM (active); in experiment [8] it was 1.98 µM (active); in experiment [9], 1.3 µM (active); in [7], 0.516 µM (active); in [10], 2.31 µM (active). Also, the AC50 in [12] was 0.612 µM (active); in experiment [13] it was 4.59 µM (active); in experiment [14] it was 0.168 µM (active); in experiment [15] it was 3.84 µM (active).

`Cc1cnc(C2=NC(C)(C(C)C)C(=O)N2)c(C(=O)O)c1` (stereo not drawn): the result in experiment [1], in experiment [2], in experiment [3], in [4] and in [5] was inactive.

With `COCC(C)N(C(=O)CCl)c1c(C)csc1C` (stereo not drawn), the outcome in [1], in experiment [2], in [3], in experiment [4] and in experiment [5] was inactive.

Turning to `CN/C(=N\[N+](=O)[O-])NCc1cnc(Cl)s1`, the outcome in experiment [1], in experiment [2], in [3], in experiment [4] and in experiment [5] was inactive.

`CCCC(=NOCC)C1=C(O)CC(CC(C)SCC)CC1=O` (stereo not drawn): the outcome in [1], in [2], in experiment [3] and in [4] was inactive.

Turning to `COCC(=O)N(c1c(C)cccc1C)C(C)C(=O)OC` (stereo not drawn), the outcome in experiment [1], in experiment [2], in [3], in [4] and in experiment [6] was inactive. Also, the AC50 in experiment [5] is 26.1 µM (active).

In the case of `Nc1c(Cl)c(F)nc(OCC(=O)O)c1Cl`, the result in experiment [1], in experiment [2], in experiment [3] and in experiment [4] was inactive.

As for `CCNC(=O)NC(=O)C(C#N)=NOC`, the outcome in experiment [1], in experiment [2], in experiment [3] and in experiment [4] was inactive.

Regarding `Nc1c(Cl)c(Cl)nc(C(=O)O)c1Cl`, the outcome in [1], in experiment [2], in experiment [3], in [4] and in [5] was inactive.

Take `CC(C)Nc1nc(Cl)nc(NC(C)C)n1`: the result in experiment [1], in [2], in [3], in experiment [4] and in [5] was inactive.

As for `COc1cc(Cl)c(OC)cc1Cl`, the outcome in experiment [1], in experiment [2], in experiment [3] and in experiment [4] was inactive.

As for `O=P(O)(O)CCCl`, the result in experiment [1], in experiment [2], in experiment [3], in experiment [4] and in experiment [5] was inactive.

Consider `CC(C)Oc1cccc(NC(=O)c2ccccc2C(F)(F)F)c1`, for which the result in [1], in [2], in [3], in [4], in [6] and in [15] was inactive. Also, the AC50 in experiment [5] is 15.1 µM (active); in experiment [7] it was 6.37 µM (active); in [10], 2.66 µM (active); in experiment [17], 3.19 µM (active); in experiment [14], 4.9 µM (active).

Consider `COc1cc(OC)nc(NC(=O)NS(=O)(=O)c2ncccc2OCC(F)(F)F)n1`, for which the result in experiment [1], in experiment [2], in experiment [3] and in experiment [4] was inactive.

Turning to `CS(=O)(=O)c1ccc(C(=O)C2C(=O)CCCC2=O)c([N+](=O)[O-])c1`, the outcome in experiment [1], in [2], in [3] and in [4] was inactive.

As to `C=CCOC(=O)C(C)(C)OC(=O)c1cc(-n2c(=O)cc(C(F)(F)F)n(C)c2=O)ccc1Cl`, the result in experiment [1], in [2], in [3] and in experiment [4] was inactive.

On to `CCOc1nc(C(Cl)(Cl)Cl)ns1`, for which the result in experiment [1], in experiment [2], in experiment [3] and in experiment [4] was inactive.

`CNC(=O)N(C)c1nnc(C(C)(C)C)s1`: the result in experiment [1], in experiment [2], in [3] and in experiment [4] was inactive.

For the compound `Cc1nc(N(C)C)nc(OC(=O)N(C)C)c1C`, the outcome in experiment [1], in [2], in experiment [3] and in [4] was inactive.

Take `CCSC(=O)N1CCCCCC1`: the outcome in [1], in [2], in experiment [3] and in [4] was inactive.
